# Measurements taken from the supplement of paper PMC11417369.
# ± gives the standard deviation of the averaged measurements. The full ranking holds about 25,000 sequences; the median of “ln(normalized median fluorescence intensity)” is about 8.6, and the highest 2% start at about 10. For the sample, the highest values were picked, then their nearest neighbours and some sequences at random.
# Test system: PfAP2-EXP AP2 domain (GST-tagged)
# Test: gcPBM binding intensity (ln(normalized median fluorescence intensity)); higher = stronger DNA binding
# Summary of the method: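 After 1 h on an Agilent 4 × 180k array of primer-extended double-stranded 36-bp intergenic genomic probes and negative controls, bound GST-tagged P. falciparum DNA-binding domains were detected with Alexa488 anti-GST antibody and scanned at 488 nm. The domains had been expressed in E. coli, and binding took place in 1× PBS with 1% milk, 0.2 mg/ml BSA, 0.5% salmon testes DNA and 0.03% Triton X-100. Binding intensity is the highest Masliner-normalised natural-log median intensity across replicate spots of either probe orientation.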
row,Sequence,gcPBM binding intensity (ln)
1,AACTTACTCTTTACAAGTACGTAAAAGAAATAGAAA [XGTACX_site1782],8.51 ± 0.41
2,TATAATTATTTTTTCACACATATGTATTTATATATA [CACACA_site4205],8.88 ± 0.43
3,TATTTTATATTTCATTTGTTATTTTTCTTGGTTCTA [CACACA_negctrl_site33],8.63 ± 0.57
4,CATATTATATTCTGCTTACACACATATATATATATA [CACACA_site3059],10.1 ± 0.42
5,ATCTATATAATATATACACACAAATATACAAAAAAA [CACACA_site1013],8.64 ± 0.56
6,TTAACAGTAAAACACAGTACATATATACTTAAAACA [XGTACX_site1930],8.59 ± 0.35
7,TTACTACTATATTATACACACATATATTTATTTATA [CACACA_site7274],8.7 ± 0.4
8,CATACATACGGACACACACACATATATATATATATA [CACACA_site5598],10.2 ± 0.41
9,ATTTTGTTATGAAACACACACATATATATATATATA [CACACA_site3650],10.2 ± 0.18
10,ATTATATAATAATGCATGCACCTTATTTTCATTTCA [GTGCAC_site9922],9.99 ± 0.19
11,GCTTCTTAGTATACTTTATAAAATATATATTAAATA [XGTACX_negctrl_site57],8.75 ± 0.47
12,AGAATATTTATATGATGTACTTATATATATATATAT [XGTACX_site3021],9.97 ± 0.47
13,GTAAGTTGTGCATTCACACACATATAAATATAAATA [CACACA_site7536],8.66 ± 0.24
14,AATAATAAATAAATGTGTACTTAAAAATATTATATT [XGTACX_site3005],8.44 ± 0.33
15,AATAAATTGAAACACACACACACATATATATATATA [CACACA_site848],10.2 ± 0.32
16,TTCTGTCAATATGCTTGTACGAAATATTTCGTAATT [XGTACX_site3182],8.87 ± 0.4
17,TAAATATATATTATATGTACTTATATATATATATAT [XGTACX_site4448],9.85 ± 0.3
18,TATATATATATAATAGTGCATAAATAAATATATAAA,9.65 ± 0.057
19,TTTTAATGAAAACACACACACACATATATATATATA [CACACA_site5295],10.3 ± 0.11
20,TATTTATTGTGATACTACTATTATTTTATGATTAAA [CACACA_negctrl_site284],8.44 ± 0.42
21,ATTTCTTCTTTTTTTGTGAAACTGGAATATATATAT [XGTACX_negctrl_site527],9.17 ± 0.057
22,GTCTATTCAAAAAAGTGTACGGACATATAAACATAC [XGTACX_site6516],9.04 ± 0.28

row,Sequence,gcPBM binding intensity (ln)
1,TATATAATTGTCTTCACACACACATATATATATATA [CACACA_site2744],10 ± 0.3
2,GTATGTTTAATTTTAGTGCAATTATAAATATTTTAA [GTGCAC_site9531],8.62 ± 0.18
3,ATTGGACTATAAATAGGTACACATATATATATATAT [XGTACX_site7562],10.4 ± 0.33
4,TATATATATATATATACACACACACCCATATATATA [CACACA_site8812],10.3 ± 0.3
5,ATATATATATATATGTGTACATATTTTTTTGAAGTG [XGTACX_site248],10.1 ± 0.29
6,AAAATATATTAAGGCACACACATACAGATATATATA [CACACA_site5951],8.9 ± 0.37
7,TATATAAATATACACCCACACACATATATATATATA [CACACA_site9247],10.2 ± 0.26
8,TATATATATAAAATATGTACATAAAATTATTTATTT [XGTACX_site7666],8.61 ± 0.26
9,TAATCAATTCAATATTGTACGATATTTACCTTTAAA [XGTACX_site4678],8.89 ± 0.42
10,TATATATATATATATTGTACTTATGTTTATATTCAT [XGTACX_site6258],10.1 ± 0.2
11,ATGGACAAGTTAAACGCACACAAATATATACAGACA [CACACA_site1652],9.15 ± 0.73
12,TGTGCACGCATATACACACACAAATACAATGATAAA [CACACA_site6656],8.65 ± 0.36
13,AAAAAAAAAAAAAATACACACATATAAATATAAATA [CACACA_site6189],8.3 ± 0.49
14,AAAAAAAAAAAAAAAAGTACAAAAAGGAGAAAGATA [XGTACX_site7862],8.9 ± 0.47
15,TTTTTTTATTATTAAAGTACTAAAAAATGAAAACTG [XGTACX_site6758],8.26 ± 0.18
16,ATATAGAACACCTGTGCATGCAAGTGCTAAAAAATT [TGCATGCA_site213],10.175 ± 0.007
17,ATGTATATATATATATGTACATATTTTTTATATGTA [XGTACX_site441],8.29 ± 0.25
18,AATATACAAAATATCACACATATAAAATAATATATA [CACACA_site6067],8.27 ± 0.5
19,TTGTGTTATCACACGAAGGGGATAAGACATAAATGT [TGCATGCA_negctrl_site368],8.49 ± 0.49
20,AACAGACAGAAACACACACACATATATATATATATA [CACACA_site3394],10 ± 0.41
21,ATAAATAAAACAAAATGTACAAATATTCATATATTC [XGTACX_site1307],8.49 ± 0.32
22,TTATTTTTCAATGAAAAGGATTATATATATATATAT [CACACA_negctrl_site757],10.2 ± 0.13
